miR-21 reporter: qHTS Assay for Modulators of miRNAs and/orActivators of miR-21. HeLa miR-21 FLuc reporter, luciferase, 48 h. Potency, µM (series often up to 38.3 µM), hits mostly activators. 340,000 tested, under 10 active. AID 2288, 2010;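 further: miR-21 action dims this reporter so a rising signal means less miR-21 action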
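Using DMEM plus 10% FBS, HeLa miR-21-FLuc cells are incubated with test compounds (final up to about 40uM) for 48 hours; firefly luciferase signal is then imaged following reagent-mediated lysis.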
Nrf2 block: Nrf2 qHTS screen for inhibitors; A549 ARE-Fluc reporter, luciferase luminescence, 18-24 h; Potency, µM (titrated, usually from 46 µM), usual class: inhibitors; actives 2.1% (n = 360,000); further: nearly all actives have a fitted effect of over 60% in size
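Concentration-response testing used A549 ARE_Fluc cells at 5000 cells/well. Following an 18-24 h compound incubation, viability was read by fluorescence (Ex 405/Em 525) and luciferase output by luminescence.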
A549 tox: Nrf2 qHTS screen for inhibitors: counterscreen for cytotoxicity | Potency, µM (titrated, usually from 46 µM), usual class: inhibitors | A549 ARE-Fluc cells, CellTiter-Fluor viability, 18-24 h | actives 0.16% (n = 390,000)
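A549 ARE-Fluc cells in 5% FBS OPTI-MEM, 5000 cells/well, rested 2 h then exposed to compounds in concentration-response for 18-24 h at 37 °C. Viability by CellTiter-Fluor fluorescence (Ex 405/Em 525) after 30 min; luciferase luminescence (BugLite, 15 min, RT) read afterwards.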
ClpP mod: qHTS Assay for Activators of ClpP | purified B. subtilis ClpP, FRET peptide cleavage, 20 min | Potency, µM (series often up to 57.5 µM) | actives 1.9% (n = 340,000) | ATP-dependent Clp protease proteolytic subunit (Bacillus subtilis (strain 168)), P80244; active means well fitted falling curve with a large enough effect; inconclusive means small, poorly fitted or top-dose-only effect; inactive means no such curve, though single readings can be large or run the other way; further: the source files actives as falling curves though it sought activators and does not explain the sign; nearly all actives have a fitted effect of over 65% in size
Target sequence (P80244 whole entry, looked up): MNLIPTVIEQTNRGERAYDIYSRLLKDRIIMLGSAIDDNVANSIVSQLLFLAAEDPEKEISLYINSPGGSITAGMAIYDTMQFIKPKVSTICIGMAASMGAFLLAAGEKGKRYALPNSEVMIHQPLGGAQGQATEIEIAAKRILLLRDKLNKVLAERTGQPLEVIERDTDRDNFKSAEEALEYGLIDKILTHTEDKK
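FRET quenching reversal measured ClpP activation: 10 microg/mL B. subtilis ClpP at pH 8 with the FRET-FV decapeptide, read at 430 nm after 320 nm excitation. The 20-min minus 0-min signal was scaled between DMSO/no-enzyme wells and ADEP (5.8 microM final).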
IL2 activator: qHTS of IL-2 Activators | IL-2 activation reporter assay, cell-based qHTS; stimulated with anti-CD3/CD4/CD28 beads; in transgenic mouse T cells | activation, % (series mostly up to about 46 µM) | actives 0.065% (n = 360,000); in the data active means activation above about 50%; inconclusive means mostly about 30% to 49%
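Unstimulated transgenic mouse T cells preincubated 60 min with compound, then stimulated with anti-CD3/anti-CD4-coated beads plus anti-CD28 for 18 h at 37 degrees C. IL-2 response read as EGFP and DsRed fluorescence by plate cytometry.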
Nrf2 activator: qHTS of Nrf2 Activators | AREc32 ARE-luciferase reporter (MCF7-derived line), luminescence, 24 h | Potency, µM (highest dose often 46.1 µM), hits mostly activators | actives 0.31% (n = 410,000) | AID 624171, 2012; further: nearly all actives have a fitted effect of over 65% in size
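Each well held 1000 AREc32 cells, which were incubated with compound for 24 hr at 37 deg C after overnight attachment, and ARE reporter activity was quantified by firefly luciferase luminescence.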
Large screens that a line does not name were inactive. In the library only some 3.7% were active in any assay of this set; here they are far more common. Unless noted, the call rests on the fitted dose curve; in most records, active means well fitted curve in the direction sought with a large enough effect; inconclusive means small, poorly fitted or top-dose-only effect, or another doubt; inactive means no such curve, though single readings can be large; an effect the other way counts as inactive or inconclusive.

CCN(CC)CCNC(=O)c1ccc(Cn2c(SCc3ccccc3)nc3cccnc32)cc1	Nrf2 block inconclusive (no result: IL2 activator)
Cc1ccc(-n2c(=O)c3c(C)c(C(=O)N(C)C)sc3n(CC(=O)N(C)c3ccccc3)c2=O)cc1C	none (no result: Nrf2 block, IL2 activator)
Cc1ccc(S(=O)(=O)c2cn(Cc3ccccc3)c3cc(N4CCCC4)c(F)cc3c2=O)cc1C	ClpP mod 12.6µM (no result: IL2 activator)
C=CCNc1nc(NCCOC)c2sc(-c3ccccc3)cc2n1	none (no result: miR-21 reporter, Nrf2 block, A549 tox)
Cc1cccc(C)c1NC(=O)Cn1c(=O)n(CCCS(=O)(=O)C2CCCCC2)c(=O)c2ccccc21	none (no result: IL2 activator)
O=Cc1ccnc2ccccc12	none (no result: miR-21 reporter, Nrf2 block, A549 tox, IL2 activator, Nrf2 activator)
Nc1ccc(/C=C/c2cc(Cl)nc3ccccc23)cc1	none (no result: miR-21 reporter, Nrf2 block, A549 tox, IL2 activator, Nrf2 activator)
Cc1nn(C)c(C)c1CNC(=O)c1cc2n(n1)C(C(F)(F)F)CC(c1cccs1)N2 (stereo not drawn)	Nrf2 block 18µM
O=[N+]([O-])c1ccc(O)c(/C=N/Nc2ccccn2)c1	Nrf2 block inconclusive, A549 tox 15µM
CCOc1ccccc1C(=O)NCc1ccc2c(c1)CCN2C(C)=O	none (no result: Nrf2 block, IL2 activator)
O=C(Nc1nnc(-c2ccncc2)o1)c1ccc2ccccc2c1	none
Cc1ccc(-c2nnc(Nc3cccc(O)c3)c3ccccc23)cc1S(=O)(=O)N1CCOCC1	Nrf2 block 16µM, A549 tox inconclusive (no result: IL2 activator)
CCOC(=O)c1c(C)oc2nc(C)nc(N3CCN(c4ccccc4)CC3)c12	miR-21 reporter inconclusive, Nrf2 block 23µM (no result: IL2 activator)
COC(=O)c1ccc(-c2nc(CN3CCC(C(=O)N4CCOCC4)CC3)c(C)o2)cc1	ClpP mod 7.9µM
Cc1ccc(NC(=O)Nc2cccc([N+](=O)[O-])c2)cc1F	Nrf2 block inconclusive, A549 tox inconclusive
CCCOc1ccc(C(=O)Nc2cccnc2)cc1	none
O=C(NC1CCC(O)CC1)c1ccc(-c2ccc(Cl)cc2)o1 (stereo not drawn)	Nrf2 block inconclusive, ClpP mod 25µM (no result: miR-21 reporter)
O=C1NC(=S)N/C1=C/c1ccc2c(c1)OCO2	Nrf2 block 13µM, A549 tox inconclusive
CC(=O)c1sc2nc(-c3cccs3)ccc2c1N	Nrf2 block inconclusive, Nrf2 activator 13µM
CC(=O)N1N=C(c2cccc(NS(=O)(=O)c3ccc(C)cc3)c2)CC1c1ccco1 (stereo not drawn)	Nrf2 block 23µM, A549 tox inconclusive
Cc1ccc(NC(=O)CCc2nc3cccnc3n2-c2ccccc2)cc1	Nrf2 block inconclusive (no result: IL2 activator)
CC[N+](CC)(CC#Cc1ccccc1)CC#Cc1ccccc1	miR-21 reporter inconclusive, Nrf2 block 15µM (no result: ClpP mod)
CC(C)(C)SCCNC(=O)/C=C/c1cccc([N+](=O)[O-])c1	Nrf2 activator 10µM
CCc1cnc2ccccc2c1/C=C/c1ccc(N(C)C)cc1	none (no result: miR-21 reporter, Nrf2 block, A549 tox, IL2 activator, Nrf2 activator)
COc1cc(/C=C2\SC(=O)N(c3ccc(Cl)cc3)C2=O)cc([N+](=O)[O-])c1O	Nrf2 block inconclusive, A549 tox 16µM (no result: ClpP mod)
CC1(C)CC(=O)C2=C(C1)c1c(ccc3ccccc13)NC2c1ccc(Br)o1 (stereo not drawn)	Nrf2 block inconclusive, A549 tox inconclusive, ClpP mod 13µM
O=C(Nc1nc2ccccc2s1)c1cc(-c2ccco2)nc2ccccc12	ClpP mod 18µM
COc1ccc(NC(=O)Cn2ncc3c([nH]c4ccccc43)c2=O)cc1Cl	Nrf2 block inconclusive (no result: IL2 activator)
Cc1csc(NC(=O)c2cc(-c3ccco3)nc3ccccc23)n1	Nrf2 activator 4µM
FC(F)(F)c1cc(-c2ccco2)nc(-n2nc(C(F)(F)F)cc2C2CC2)n1	ClpP mod 28µM
O=C(N/N=C/c1sc(N2CCOCC2)nc1-c1ccccc1)c1ccccc1O	Nrf2 block 16µM, A549 tox 23µM
O=C(Nc1cccc2ncccc12)c1ccccc1F	Nrf2 activator 13µM
COCCCn1c(=N)c(C(=O)NCc2ccco2)cc2c(=O)n3cccc(C)c3nc21	none (no result: IL2 activator)

Bioassay records: PubChem BioAssay, National Center for Advancing Translational Sciences (NCATS)
